# Laboratory results from PubChem BioAssay (Tox21).
# Results filed as inconclusive are left out. Where a call stands in place of a potency, no number is given. The source made the active and inactive calls. Unless noted, calls follow the shape of the dose curve; as a rule, active = well fitted curve in the direction sought with a large enough effect in the repeat runs; inconclusive = weak or mixed curves; inactive = no such curve, though single readings can be large; an effect the other way counts as inactive or inconclusive.
# What was measured:
# [1] = qHTS assay to identify small molecule antagonists of the peroxisome proliferator-activated receptor gamma (PPARg) signaling pathway - cell viability counter screen (AID 743194); also: nearly all actives have a fitted effect of over 55% in size
# Procedure, shortened: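 Cytotoxicity counter screen in PPARg-bla HEK293H cells, same wells as reporter assay. Compounds plus 50 nM rosiglitazone (final) for 17 h at 37 C, then viability read by CellTiter-Glo luminescence.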
# [2] = qHTS assay for small molecule agonists of the antioxidant response element (ARE) signaling pathway - cell viability counter screen (AID 743203; calls by dose curve; also: nearly all actives have a fitted effect of over 55% in size)
# Procedure, shortened: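 Cytotoxicity was tested in parallel with the ARE reporter screen. ARE-bla HepG2 cells were exposed to compounds for 16 hrs, and viability was taken from CellTiter-Glo luminescence.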
# [3] = qHTS assay for small molecule activators of the heat shock response signaling pathway - cell viability counter screen (AID 743209); also: nearly all actives have a fitted effect of over 50% in size
# Procedure, shortened: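 Cytotoxicity counter screen run in parallel with the HSE beta-lactamase reporter, using the same wells. HeLa HSE-bla cells received compound for 5 h at 37 C; ATP-based CellTiter-Glo luminescence was measured after 30 min at room temperature.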
# [4] = qHTS assay for small molecule activators of the heat shock response signaling pathway (AID 743210; active = well fitted activation curve with a large enough effect in the signal ratio in the repeat runs, with a control signal flat, not every such curve was filed as active; the % refers to the signal ratio;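 also: HeLa cells with beta-lactamase reporter driven by heat shock elements; series mostly up to about 63 µM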)
# Procedure, shortened: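 Beta-lactamase reporter read-out: FRET substrate fluorescence after 2.5 h at RT, following 5 h compound treatment at 37 C of HeLa cells carrying HSE-driven bla reporter; quantitative HTS format.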
# [5] = qHTS assay to identify small molecule agonists of the peroxisome proliferator-activated receptor delta (PPARd) signaling pathway - cell viability counter screen (AID 743211); also: nearly all actives have a fitted effect of over 55% in size
# Procedure, shortened: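 In the same wells used for beta-lactamase reporter measurement, cytotoxicity is scored by CellTiter-Glo. HEK293H PPARd-bla cells receive compound for 17 h at 37C following a 5 h settling period.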
# [6] = molecular target: Peroxisome proliferator-activated receptor delta (Homo sapiens) (UniProt Q03181); assay: qHTS assay to identify small molecule agonists of the peroxisome proliferator-activated receptor delta (PPARd) signaling pathway (AID 743212; calls by dose curve)
# Chain of Peroxisome proliferator-activated receptor delta (Homo sapiens) (Q03181 whole entry, looked up): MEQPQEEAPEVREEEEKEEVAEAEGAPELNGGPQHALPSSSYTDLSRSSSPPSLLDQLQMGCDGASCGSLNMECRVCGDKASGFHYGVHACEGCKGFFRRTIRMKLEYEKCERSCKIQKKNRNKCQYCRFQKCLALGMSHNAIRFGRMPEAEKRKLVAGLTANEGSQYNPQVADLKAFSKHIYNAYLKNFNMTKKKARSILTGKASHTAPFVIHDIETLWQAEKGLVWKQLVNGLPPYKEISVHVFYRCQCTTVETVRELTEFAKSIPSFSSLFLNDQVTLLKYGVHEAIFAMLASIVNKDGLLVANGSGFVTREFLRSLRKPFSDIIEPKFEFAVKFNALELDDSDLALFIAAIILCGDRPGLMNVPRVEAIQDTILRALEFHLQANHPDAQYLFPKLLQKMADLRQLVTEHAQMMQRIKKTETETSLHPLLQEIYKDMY
# Procedure, shortened: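 Read-out: beta-lactamase FRET fluorescence after 2 h room-temperature incubation with LiveBLAzer B/G substrate. Cells were HEK293H carrying a UAS-bla reporter for PPARd, treated at 37 C with DMSO-dissolved compounds.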
# [7] = qHTS assay to identify small molecule antagonists of the peroxisome proliferator-activated receptor delta (PPARd) signaling pathway - cell viability counter screen (AID 743213); also: nearly all actives have a fitted effect of over 50% in size
# Procedure, shortened: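 Agonist-stimulated (L165041, 300 nM final) HEK293H PPARd UAS-bla cells are exposed to compounds for 17 h at 37 C, and ATP-based luminescence (CellTiter-Glo) from the same wells reports cytotoxicity.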
# [8] = molecular target: Peroxisome proliferator-activated receptor delta (Homo sapiens) (UniProt Q03181); assay: qHTS assay to identify small molecule antagonists of the peroxisome proliferator-activated receptor delta (PPARd) signaling pathway (AID 743215; active = well fitted inhibition curve with a large enough effect in the signal ratio in the repeat runs, not every such curve was filed as active; the % refers to the signal ratio; also: series mostly up to about 62 µM)
# Procedure, shortened: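 Cells: HEK293H with a UAS-driven beta-lactamase reporter responsive to PPARd. Compounds were co-added with L165041 (300 nM, final) and incubated 17 h at 37 C before a 2 h room-temperature FRET substrate step and fluorescence reading.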
# [9] = molecular target: Bile acid receptor (Homo sapiens) (UniProt Q96RI1); assay: qHTS assay to identify small molecule antagonists of the farnesoid-X-receptor (FXR) signaling pathway (AID 743217; active = well fitted inhibition curve with a large enough effect in the signal ratio in the repeat runs, not every such curve was filed as active; the % refers to the signal ratio)
# Chain of Bile acid receptor (Homo sapiens) (Q96RI1 whole entry, looked up): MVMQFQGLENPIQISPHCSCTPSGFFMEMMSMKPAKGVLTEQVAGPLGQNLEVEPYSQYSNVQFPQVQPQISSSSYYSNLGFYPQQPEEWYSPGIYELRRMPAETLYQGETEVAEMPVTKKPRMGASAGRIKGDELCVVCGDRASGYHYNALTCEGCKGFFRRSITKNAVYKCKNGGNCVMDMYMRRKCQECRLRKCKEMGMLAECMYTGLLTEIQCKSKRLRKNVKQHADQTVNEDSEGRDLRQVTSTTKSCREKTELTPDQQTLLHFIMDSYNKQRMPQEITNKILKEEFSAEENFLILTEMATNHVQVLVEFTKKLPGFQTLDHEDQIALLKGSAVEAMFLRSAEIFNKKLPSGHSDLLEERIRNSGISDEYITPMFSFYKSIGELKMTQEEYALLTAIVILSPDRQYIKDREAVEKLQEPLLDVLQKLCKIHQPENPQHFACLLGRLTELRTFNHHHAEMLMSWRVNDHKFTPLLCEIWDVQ
# Procedure, shortened: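 Cells carrying a UAS-driven beta-lactamase reporter (GeneBLAzer FXR-UAS-bla HEK 293T) were plated and rested 5 h at 37 °C. Compounds in DMSO were added alongside chenodeoxycholic acid agonist at 50 uM final and left 16 h at 37 °C before FRET substrate readout.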
# [10] = qHTS assay to identify small molecule agonists of the farnesoid-X-receptor (FXR) signaling pathway - cell viability counter screen (AID 743218); also: nearly all actives have a fitted effect of over 45% in size
# Procedure, shortened: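 Cells were seeded, left 5 h at 37 C and 5% CO2, then dosed with compound in DMSO for 16 h. After the beta-lactamase FRET read, CellTiter-Glo was added and luminescence measured 30 min later.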
# [11] = molecular target: Bile acid receptor (Homo sapiens) (UniProt Q96RI1); assay: qHTS assay to identify small molecule agonists of the farnesoid-X-receptor (FXR) signaling pathway (AID 743220; active = well fitted activation curve with a large enough effect in the signal ratio in the repeat runs, not every such curve was filed as active; the % refers to the signal ratio)
# Procedure, shortened: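 FXR-UAS-bla HEK 293T cells carrying a UAS-driven beta-lactamase reporter were plated for 5 h at 37C/5% CO2, then exposed to DMSO-dissolved Tox21 10K compounds for 16 h at 37C. A LiveBLAzer B/G FRET substrate was loaded for 2 h at room temperature before fluorescence reading.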
# [12] = qHTS assay to identify small molecule antagonists of the farnesoid-X-receptor (FXR) signaling pathway - cell viability counter screen (AID 743221; active = well fitted cell-killing curve with a large enough effect in the repeat runs, not every such curve was filed as active; also: nearly all actives have a fitted effect of over 50% in size)
# Procedure, shortened: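 Here viability was scored by luminescence after CellTiter-Glo addition to wells already read for beta-lactamase. Prior treatment: compound plus CDCA (50 uM final), 16 h, 37 C, HEK 293T FXR-bla cells.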
# [13] = molecular target: Vitamin D3 receptor (Homo sapiens) (UniProt P11473); assay: qHTS assay to identify small molecule agonists of the vitamin D receptor (VDR) signaling pathway (AID 743222; calls by dose curve)
# Chain of Vitamin D3 receptor (Homo sapiens) (P11473 whole entry, looked up): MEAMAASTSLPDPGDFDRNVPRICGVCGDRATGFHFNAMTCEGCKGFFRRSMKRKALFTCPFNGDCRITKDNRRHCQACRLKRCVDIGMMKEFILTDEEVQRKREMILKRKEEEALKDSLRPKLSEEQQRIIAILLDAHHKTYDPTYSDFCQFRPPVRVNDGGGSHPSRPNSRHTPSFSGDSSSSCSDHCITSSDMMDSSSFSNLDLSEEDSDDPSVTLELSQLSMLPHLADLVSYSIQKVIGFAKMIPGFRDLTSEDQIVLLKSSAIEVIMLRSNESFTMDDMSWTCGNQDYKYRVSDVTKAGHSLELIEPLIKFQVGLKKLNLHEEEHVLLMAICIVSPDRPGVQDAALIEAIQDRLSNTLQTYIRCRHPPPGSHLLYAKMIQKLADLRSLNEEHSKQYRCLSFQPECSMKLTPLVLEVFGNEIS
# Procedure, shortened: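 Cells carrying a VDR-driven beta-lactamase reporter are seeded at 2,000 per well and rested 4 h. Compounds in DMSO are added for 16 h at 37C, and FRET substrate fluorescence is measured after 2 h at room temperature.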
# [14] = molecular target: Vitamin D3 receptor (Homo sapiens) (UniProt P11473); assay: qHTS assay to identify small molecule antagonists of the vitamin D receptor (VDR) signaling pathway (AID 743223; active = well fitted inhibition curve with a large enough effect in the signal ratio in the repeat runs, not every such curve was filed as active; the % refers to the signal ratio)
# Procedure, shortened: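 Inhibition of agonist-driven VDR signalling is scored in VDR-bla cells: 3 nM final 1alpha,25-dihydroxyvitamin D3 plus compound, 16 h at 37C, then beta-lactamase detection by FRET substrate fluorescence after 2 h.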
# [15] = qHTS assay to identify small molecule agonists of the vitamin D receptor (VDR) signaling pathway - cell viability counter screen (AID 743224); also: series mostly up to about 63 µM; nearly all actives have a fitted effect of over 50% in size
# Procedure, shortened: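 Cells: VDR-bla, 2,000/well, settled 4 h. Treatment: compounds in DMSO, 16 h, 37C/5% CO2. Readout: CellTiter-Glo luminescence after 30 min RT.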
# [16] = qHTS assay for small molecule agonists of the antioxidant response element (ARE) signaling pathway (AID 743202; active = well fitted activation curve with a large enough effect in the signal ratio in the repeat runs, not every such curve was filed as active; the % refers to the signal ratio; also: potency is read from the fitted curve at half-maximal effect)
# Procedure, shortened: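 HepG2 ARE-bla reporter line, 2,000 cells/well; 5 h preincubation 37 C/5% CO2; compound (DMSO) 16 h 37 C; B/G FRET substrate 2 h RT; fluorescence intensity.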
# [17] = qHTS assay to identify small molecule that activate the aryl hydrocarbon receptor (AhR) signaling pathway - cell viability counter screen (AID 743086);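 also: HepG2 liver cells carrying the AhR DRE luciferase reporter; series mostly up to about 70 µM; nearly all actives have a fitted effect of over 45% in size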
# Procedure, shortened: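 HepG2-AhR-luc (HG2L7.5c1) cells, 4000/well, treated 24 h at 37 C with compound; viability measured as CellTiter-Fluor fluorescence after 30 min in the same wells as the luciferase read.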
# [18] = molecular target: Peroxisome proliferator-activated receptor gamma (Homo sapiens) (UniProt P37231); assay: qHTS assay to identify small molecule agonists of the peroxisome proliferator-activated receptor gamma (PPARg) signaling pathway (AID 743094; active = well fitted activation curve with a large enough effect in the signal ratio in the repeat runs, not every such curve was filed as active; the % refers to the signal ratio)
# Chain of Peroxisome proliferator-activated receptor gamma (Homo sapiens) (P37231 whole entry, looked up): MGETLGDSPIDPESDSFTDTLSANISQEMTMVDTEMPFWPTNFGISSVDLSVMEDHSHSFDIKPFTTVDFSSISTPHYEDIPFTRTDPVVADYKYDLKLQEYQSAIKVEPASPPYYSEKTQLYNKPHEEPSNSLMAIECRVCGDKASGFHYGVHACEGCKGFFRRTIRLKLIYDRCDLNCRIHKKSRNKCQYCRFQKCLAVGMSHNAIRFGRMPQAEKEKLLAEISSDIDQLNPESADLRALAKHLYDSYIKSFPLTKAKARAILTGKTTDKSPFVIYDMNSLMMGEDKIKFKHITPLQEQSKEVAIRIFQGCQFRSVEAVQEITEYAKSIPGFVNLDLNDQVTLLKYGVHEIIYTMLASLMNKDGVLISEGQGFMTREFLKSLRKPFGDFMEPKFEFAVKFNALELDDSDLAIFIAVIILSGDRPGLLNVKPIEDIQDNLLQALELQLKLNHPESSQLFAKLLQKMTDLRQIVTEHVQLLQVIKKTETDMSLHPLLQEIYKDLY
# Procedure, shortened: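 Cells from the PPARg UAS-bla HEK293H line are plated and incubated 5 h at 37C. Compounds in DMSO are pinned in and left 17 h at 37C. LiveBLAzer B/G substrate is then added for 1 h at room temperature before fluorescence is measured.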
# [19] = molecular target: Peroxisome proliferator-activated receptor gamma (Homo sapiens) (UniProt P37231); assay: qHTS assay to identify small molecule antagonists of the peroxisome proliferator-activated receptor gamma (PPARg) signaling pathway (AID 743191; calls by dose curve; also: series mostly up to about 63 µM; nearly all actives have a fitted effect of over 30% in size)
# Procedure, shortened: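 GeneBLAzer PPARg UAS-bla HEK293H cells, 5 h post-plating, exposed to compounds 17 h at 37C. LiveBLAzer B/G FRET substrate added for 1 h at room temperature; beta-lactamase reporter read by fluorescence intensity.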
Structure (SMILES),outcome [1],outcome [2],Potency [3],outcome [4],outcome [5],outcome [6],outcome [7],outcome [8],outcome [9],outcome [10],outcome [11],outcome [12],outcome [13],outcome [14],outcome [15],Potency [16],outcome [17],outcome [18],outcome [19]
CC(C)C(=O)Nc1cccc(C2CN3CCSC3=N2)c1 (centres undefined),inactive,inactive,inactive,inactive,inactive,inactive,inactive,inactive,inactive,inactive,inactive,inactive,inactive,inactive,inactive,–,–,–,–
CNC(=O)c1c(I)c(NC(C)=O)c(I)c(C(=O)O)c1I,inactive,inactive,–,inactive,–,inactive,inactive,inactive,–,–,–,inactive,–,–,inactive,inactive,–,–,–
CCCCCCCCCCCCCC(=O)OCC,inactive,inactive,–,inactive,inactive,inactive,inactive,–,–,–,–,–,inactive,inactive,inactive,–,inactive,inactive,–
CCN(CC)CC(=O)Oc1ccc(NC(C)=O)cc1,inactive,inactive,inactive,inactive,inactive,inactive,inactive,inactive,inactive,inactive,inactive,inactive,inactive,–,inactive,inactive,–,–,inactive
NNC(=O)OCc1ccccc1,inactive,inactive,inactive,inactive,–,inactive,inactive,inactive,–,–,–,–,inactive,inactive,inactive,–,–,inactive,–
Cc1cc(=O)oc2cc(O[C@@H]3SC[C@@H](O)[C@H](O)[C@H]3O)ccc12,inactive,inactive,–,inactive,inactive,inactive,inactive,inactive,inactive,inactive,inactive,inactive,inactive,–,inactive,inactive,–,–,inactive
C[C@@H]1CCC[C@H](C)N1CCCC(O)(c1ccccc1)c1ccccn1 (some centres undefined),inactive,inactive,inactive,inactive,inactive,inactive,–,–,–,inactive,–,inactive,–,–,inactive,inactive,–,–,inactive
CCCCCCCCCCCBr,inactive,inactive,–,inactive,inactive,inactive,inactive,–,inactive,inactive,inactive,inactive,inactive,inactive,inactive,inactive,–,inactive,–
COC(=O)c1cc(Cl)c(NC(C)=O)cc1OC,inactive,inactive,inactive,inactive,inactive,inactive,inactive,–,inactive,–,inactive,inactive,inactive,inactive,inactive,inactive,–,–,inactive
CN(C)CCC[C@@]1(c2ccc(F)cc2)OCc2cc(C#N)ccc21,inactive,inactive,inactive,inactive,inactive,inactive,inactive,–,–,inactive,–,inactive,inactive,–,inactive,–,inactive,inactive,–
COc1cc(S(N)(=O)=O)cc(C(=O)O)c1OC,inactive,inactive,inactive,inactive,inactive,inactive,inactive,–,–,inactive,–,inactive,inactive,inactive,inactive,inactive,–,–,inactive
O=C(O)COc1ccc2ccccc2c1,–,inactive,inactive,inactive,inactive,–,inactive,–,inactive,–,inactive,inactive,inactive,inactive,inactive,–,inactive,inactive,inactive
CO/N=C(\C(=O)O)c1csc(NC(=O)CCl)n1,inactive,inactive,inactive,inactive,–,–,–,–,–,inactive,–,inactive,inactive,inactive,inactive,13.3 µM (active),–,–,–
CCCCC(O)/C=C(C)/C=C/C=C/C(=O)N1CCCC1=O (centres undefined),inactive,inactive,inactive,inactive,–,inactive,–,inactive,inactive,inactive,inactive,inactive,inactive,inactive,inactive,inactive,–,–,inactive
Cc1cc(N)no1,inactive,inactive,inactive,inactive,–,inactive,–,inactive,–,inactive,–,inactive,inactive,inactive,inactive,–,inactive,–,–
CC(C)(C)c1ccc(C(=O)CCCCl)cc1,inactive,inactive,inactive,inactive,–,inactive,inactive,inactive,–,inactive,–,inactive,inactive,inactive,inactive,inactive,–,–,–
O=C1Nc2ccccc2C1=O,–,inactive,inactive,inactive,inactive,inactive,inactive,inactive,–,inactive,–,inactive,inactive,inactive,inactive,27.1 µM (active),inactive,inactive,–
